Compounds with a hit are over-represented: about 17% of the library has one in this group of screens.
HT1080 IDH1KD tx = toxicity to HT-1080 IDH1 knockdown cells (counter line). AID 686971. Potency, µM (top dose mostly 46.1 µM), without a hit: at the highest dose activity, negative = toxicity, actives largely listed as cytotoxic. 360,000 compounds, 2% hits. HT-1080 IDH1 knockdown viability, ATP luminescence, 48 h;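 also: 0% = DMSO wells and -100% = cell-free medium wells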
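Assay cells: HT-1080 with IDH1 knockdown, 750 per well, RPMI/5% FBS. Exposure: 48 h at 37 °C following 2 h pre-incubation. Read: CellTiter-Glo luminescence; fitted concentration-response, curve class assigned.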
DT40 TDP1 no CPT = qHTS for Inhibitors of human tyrosyl-DNA phosphodiesterase 1 (TDP1): qHTS in cells in absence of CPT; DT40 Tdp1-/- hTDP1 cells, no CPT, ATP luminescence, 48 h; Potency, µM (series often up to 46.2 µM), for the others: at the top dose activity change, negative = growth inhibition, actives largely listed as inhibitors; AID 686978, 2013; 420,000 compounds, 15% hits; also: % is scaled to controls: 0 for no effect and ±100 for the full control effect; nearly all actives have a fitted effect of over 55% in size
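Growth of hTDP1-complemented DT40 Tdp1-knockout cells is measured by ATP luminescence after at least 48 hr compound exposure at 37 °C, with DMSO substituting for the 20 nM CPT used in the parallel screen.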
TGFb SMAD3 inh = TGF-b pathway inhibition; Potency, µM (highest dose often 46.1 µM), without a hit: at the top dose activity, negative = inhibition, usual class: inhibitors; 410,000 compounds, 1.2% hits; HepG2 CAGA-GFP TGF-b/SMAD3 reporter, GFP fluorescence, 18 h; TGF-beta stimulated, 500 pg/mL final; AID 588855; also: % is scaled to controls: 0 for no effect and ±100 for the full control effect; nearly all actives have a fitted effect of over 65% in size
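Read-out: total well GFP (ex488/em500-530) summed from mean per-cell fluorescence. Cells: HEPG2 CAGA-GFP, 1% FBS DMEM, 18 h at 37 degrees C with 500 pg/mL final TGF-beta. Unstimulated wells served as the full-inhibition control; stimulated DMSO wells = 0%.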
TDP1 cell CPT = DT40-hTDP1 cell growth loss with CPT | chicken DT40 Tdp1-/-;hTDP1 cells + 20 nM CPT, ATP luminescence, 48 h | Potency, µM (titrated, usually from 46.2 µM), for the others: at the highest dose activity change, negative = growth inhibition, actives largely listed as inhibitors | 420,000 compounds, 12% hits | AID 686979; also: % is scaled to controls: 0 for no effect and ±100 for the full control effect; nearly all actives have a fitted effect of over 55% in size
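Chicken DT40 Tdp1-/- cells stably complemented with human TDP1 were seeded at 400 cells/well in medium containing 20 nM camptothecin, exposed to pin-transferred compounds, and grown at 37 °C for at least 48 hr. Viability was read as ATP luminescence.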
HT1080-NT tox = kills 2HG-producing HT-1080-NT fibrosarcoma cells; 360,000 compounds, 1.6% hits; AID 686970; HT-1080-NT fibrosarcoma viability, CellTiter-Glo ATP luminescence, 48 h; Potency, µM (highest dose often 46.1 µM), for the others: at the highest dose activity, negative = less viability, hits mostly cytotoxic;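 also: NT is the 2HG producing partner of a matched IDH1 knockdown line; 0% = DMSO-treated cells and -100% = media-only wells without cells; nearly all actives have a fitted effect of over 55% in size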
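Viability of the 2HG-overproducing fibrosarcoma line after 48 hours of compound exposure at 37 degrees C was determined by luminescence with CellTiter-Glo, and concentration-effect curves were then fitted and categorized.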
HepG2 tox = counter-screen for TGF-b inhibitors: cytotoxicity in HepG2 cells. HepG2 CAGA-GFP viability, ATP luminescence, 18 h. Potency, µM (series often up to 46.1 µM), for inactives: top-dose activity change, negative = cytotoxicity, most hits filed as cytotoxic. 410,000 compounds, 0.76% hits
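HepG2 CAGA-GFP cells (1000/well, DMEM with 1% FBS) received compound, then TGF-beta at 500 pg/mL final, and were incubated 18 hours at 37 degrees C. Viability was read by CellTiter-Glo luminescence. Media-only wells were set as complete cell-killing and DMSO as no toxicity.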
* hit, by the source's call. Calls follow the shape of the dose curve; as a rule, active = well fitted curve in the direction sought with a large enough effect; inconclusive = small, poorly fitted or top-dose-only effect, or another doubt; inactive = no such curve, though single readings can be large; an effect the other way counts as inactive or inconclusive. Potency is read from the fitted curve at half-maximal effect.

For COc1cccc(CN(C)CC2CCCN(CCc3ccccc3C)C2)c1 (centres undefined) the results were HT1080 IDH1KD tx inconclusive, DT40 TDP1 no CPT 18µM*, TGFb SMAD3 inh inconclusive, TDP1 cell CPT inconclusive, HT1080-NT tox inconclusive and HepG2 tox -48%.
CCN(CC)CCNC(=O)c1ccc(-n2c(-c3ccccc3)cc3c2CCCC3)cc1 was read as DT40 TDP1 no CPT inconclusive, TGFb SMAD3 inh -39%, TDP1 cell CPT inconclusive and HepG2 tox -59%.
`COc1ccc(C(=O)COC(=O)c2cccc(-n3cnnn3)c2)c(OC)c1` gave HT1080 IDH1KD tx -1%, DT40 TDP1 no CPT -22%, TGFb SMAD3 inh 4%, TDP1 cell CPT -6%, HT1080-NT tox -2% and HepG2 tox 2%.
O=C(NCCOc1nc(N2CCCCC2)nc(N2CCCCC2)n1)Nc1ccccc1 was read as HT1080 IDH1KD tx -10%, DT40 TDP1 no CPT 23µM*, TGFb SMAD3 inh -5%, TDP1 cell CPT inconclusive, HT1080-NT tox 2% and HepG2 tox -17%.
For CCN1C(N(C)C)=NC[C@@H]1Cc1ccccc1 the results were HT1080 IDH1KD tx 8%, DT40 TDP1 no CPT -12%, TGFb SMAD3 inh inconclusive, TDP1 cell CPT 0%, HT1080-NT tox -2% and HepG2 tox 1%.
For CC1(C(=O)Nc2ccc3c(c2)OCCO3)CSCC(=O)N1Cc1ccco1 (centres undefined) the results were HT1080 IDH1KD tx 23%, DT40 TDP1 no CPT -4%, TDP1 cell CPT -27% and HT1080-NT tox 19%.
`Cc1ccccc1CN1CCN(S(C)(=O)=O)CC1` gave HT1080 IDH1KD tx -3%, DT40 TDP1 no CPT -11%, TGFb SMAD3 inh 0%, TDP1 cell CPT 0%, HT1080-NT tox -7% and HepG2 tox -13%.
Screening CNc1cncc(-c2cccc(NS(C)(=O)=O)c2)n1 returned HT1080 IDH1KD tx 10%, DT40 TDP1 no CPT inconclusive, TGFb SMAD3 inh -4%, TDP1 cell CPT inconclusive, HT1080-NT tox 9% and HepG2 tox 3%.
For CCOC(=O)N/N=C\c1ccc(-c2cc(Cl)ccc2Cl)o1 the results were HT1080 IDH1KD tx -25%, DT40 TDP1 no CPT -22%, TGFb SMAD3 inh 11%, TDP1 cell CPT inconclusive, HT1080-NT tox -22% and HepG2 tox -13%.
`O=C(O)/C=C/C(=O)Nc1cccc2c1-c1ccccc1C2=O` gave HT1080 IDH1KD tx inconclusive, DT40 TDP1 no CPT inconclusive, TGFb SMAD3 inh -6%, TDP1 cell CPT inconclusive, HT1080-NT tox inconclusive and HepG2 tox -6%.
`O=C(Nc1ccc(Br)cn1)c1ccc(Cl)s1` gave HT1080 IDH1KD tx -8%, DT40 TDP1 no CPT 18µM*, TGFb SMAD3 inh -22%, TDP1 cell CPT inconclusive, HT1080-NT tox -21% and HepG2 tox -10%.
`N#CC(c1ccc(F)cc1)c1ccc(C(=O)c2ccc(F)cc2)cc1` (centres undefined) gave HT1080 IDH1KD tx -13%, DT40 TDP1 no CPT 21µM*, TGFb SMAD3 inh -18%, TDP1 cell CPT inconclusive, HT1080-NT tox -14% and HepG2 tox -9%.
Screening Cn1ccc2c(/C=C/c3ccc(F)cc3)cc3c(c21)C1CCC3O1 (centres undefined) returned HT1080 IDH1KD tx inconclusive, DT40 TDP1 no CPT 12µM*, TGFb SMAD3 inh inconclusive, TDP1 cell CPT 26µM*, HT1080-NT tox inconclusive and HepG2 tox -28%.
`Cc1ccc(Nc2c(-c3ccc(Br)o3)nc3ccccn23)cc1` gave DT40 TDP1 no CPT inconclusive, TGFb SMAD3 inh 19%, TDP1 cell CPT inconclusive and HepG2 tox -2%.
`CCC(C)(C)NC(=O)C(c1sccc1C)N(Cc1ccco1)C(=O)c1csnn1` (centres undefined) gave HT1080 IDH1KD tx -2%, DT40 TDP1 no CPT 16µM*, TGFb SMAD3 inh 1%, TDP1 cell CPT 16µM*, HT1080-NT tox 2% and HepG2 tox 6%.
Cc1ccc(C)c(Cn2c3ccccc3c3cnn(CC(=O)NC(C)CCc4ccccc4)c(=O)c32)c1 (centres undefined) was read as DT40 TDP1 no CPT 3.3µM*, TGFb SMAD3 inh -1%, TDP1 cell CPT 3.3µM* and HepG2 tox 0%.
Screening CN(CCNC(=O)c1cc2c(=O)n(C)c3ccccc3c2n1C)Cc1ccccc1 returned HT1080 IDH1KD tx -1%, DT40 TDP1 no CPT inconclusive, TGFb SMAD3 inh inconclusive, TDP1 cell CPT inconclusive, HT1080-NT tox -26% and HepG2 tox -37%.
CCCCCC(=O)N1CC2(CC)CN(C(=O)CCCCC)CC(CC)(C1)C2=O was read as HT1080 IDH1KD tx -8%, DT40 TDP1 no CPT inconclusive, TGFb SMAD3 inh -22%, TDP1 cell CPT 16µM*, HT1080-NT tox -5% and HepG2 tox -1%.
For CC(C)[C@H](NC(=O)c1ccccc1)C(=O)NCCc1ccccc1 the results were HT1080 IDH1KD tx 19%, DT40 TDP1 no CPT inconclusive, TGFb SMAD3 inh -11%, TDP1 cell CPT -18%, HT1080-NT tox -13% and HepG2 tox -7%.
Screening COc1ccc(NC(=S)N/N=C/c2ccc(F)c(F)c2)cc1 returned HT1080 IDH1KD tx 21µM*, DT40 TDP1 no CPT inconclusive, TGFb SMAD3 inh -14%, TDP1 cell CPT inconclusive, HT1080-NT tox inconclusive and HepG2 tox -5%.
O=c1oc2ccccc2cc1-c1cn2ccccc2n1 was read as HT1080 IDH1KD tx 23µM*, DT40 TDP1 no CPT inconclusive, TGFb SMAD3 inh 9%, TDP1 cell CPT inconclusive, HT1080-NT tox 26µM* and HepG2 tox -43%.
For Cc1ccccc1Cn1cnc2c(cnn2C(C)(C)C)c1=O the results were HT1080 IDH1KD tx -9%, DT40 TDP1 no CPT inconclusive, TGFb SMAD3 inh 30%, TDP1 cell CPT inconclusive, HT1080-NT tox 0% and HepG2 tox -43%.
Screening O=C(c1cccc(S(=O)(=O)N2CCc3ccccc32)c1)N1CCCC(C(F)(F)F)C1 (centres undefined) returned HT1080 IDH1KD tx -4%, DT40 TDP1 no CPT 21µM*, TGFb SMAD3 inh inconclusive, TDP1 cell CPT 10µM*, HT1080-NT tox -12% and HepG2 tox -25%.
Cc1ccc(Nc2nc(-c3ccc(F)cc3)cs2)nc1 was read as HT1080 IDH1KD tx -5%, DT40 TDP1 no CPT inconclusive, TGFb SMAD3 inh 14%, TDP1 cell CPT inconclusive, HT1080-NT tox -3% and HepG2 tox -40%.
CC1CCC(C(=O)NC(C(=O)OCC(=O)c2ccc(Br)cc2)C(C)C)CC1 (centres undefined) was read as DT40 TDP1 no CPT 21µM*, TGFb SMAD3 inh inconclusive, TDP1 cell CPT inconclusive and HepG2 tox -27%.
